Inconclusive results are not listed. A call without a number means that no potency is given here. The source made the active and inactive calls. Calls follow the shape of the full dose curve.
Potency is read from the fitted curve at half-maximal effect.

The nature of this assay: A qHTS for Small Molecule Inhibitors of Shiga Toxin (Confirmatory). Also: nearly all actives have a fitted effect of over 75% in size. As to conditions: Cell-based Shiga toxin protection reporter assay; series mostly up to 38.3 µM. (In qHTS, concentration-response curves come from the screen itself.)
`COc1ccc(C2C(C#N)=C(C)NC3=C2C(=O)CC(C)(C)C3)c(OC)c1` (configuration not stated): the Potency result is “inactive”.
For `CS(=O)(=O)N(CC(=O)Nc1ccccc1Sc1ccccc1)C1CCCCC1`, the Potency entry was “inactive”.
Turning to `Cc1cc(Cl)ccc1NC(=O)CN1CCC(C(O)(c2ccccc2)c2ccccc2)CC1`, the Potency entry is “inactive”.
In the case of `COc1ccc(/C=C/c2nnc(NC(=O)CSc3ccc(Cl)cc3)s2)cc1`, the Potency was 11.3 µM (active).
As for `COc1ccccc1C(=O)NNC(=O)c1ccc2ccccc2c1`, the Potency was 0.0006 µM (active).
As to `CCCC[C@@H]1C[C@H]1[C@@H](NC(=O)c1ccco1)c1ccc(Cl)cc1`, the Potency is 8.95 µM (active).
For `COCCCNC(=O)NC(=O)c1ccccc1`, the Potency result is “inactive”.
`NS(=O)(=O)c1cc(C(=O)NCC2CCCCC2)ccc1Cl`: the Potency result was “inactive”.
For `CCOc1ccc2nc(SCC(=O)NC3CCCCC3)[nH]c2c1`, the Potency result is “inactive”.
On to `Cc1cc(C(=O)COC(=O)C2CC2)c(C)n1-c1ccc(F)cc1`, for which the Potency is 4 µM (active).
In the case of `Cc1ccc(C)n1-c1ccc(NC(=O)c2ccccc2)cc1`, the Potency is 15.9 µM (active).
The result for `COc1ccccc1NC(=O)Nc1cc(F)ccc1F` reads 20 µM (active); that for `CON(C)S(=O)(=O)c1cccc(C(=O)NC2CCSc3ccccc32)c1` (configuration not stated), “inactive”.
As for `COc1cc(/C=C2/C(=O)c3cccc([N+](=O)[O-])c3C2=O)c(Br)cc1O`, the Potency was 22.5 µM (active).
As to `COc1ccc(CNC(=O)C(OC(=O)c2ccco2)c2ccccc2F)cc1` (configuration not stated), the Potency entry was “inactive”.
The result for `CCOC(=O)C1CCCN(c2nc3ccccc3nc2C(C#N)C(=O)OCC)C1` (configuration not stated) reads “inactive”; that for `CCCn1nnc(NC(=O)COc2ccc(C3CCCCC3)cc2)n1`, 0.0252 µM (active).
The result for `COc1ccccc1CNC(=O)c1csc2c1CCCC2` reads 10 µM (active).
Turning to `O=C(Nc1ccc(Cl)cc1)C1CCN(C(=O)c2cccs2)CC1`, the Potency result was “inactive”.
As for `CC1(C)Cc2c(cnn2-c2ccccc2)C(NC(=O)CCN2CCCCO2)C1` (configuration not stated), the Potency entry was “inactive”.
Consider `CCCNC(=O)c1ccc2snnc2c1`, for which the Potency entry was “inactive”.
For `Nc1cc(N)nc(SCC(=O)Nc2ccc(Br)cc2Cl)n1`, the Potency is 11.3 µM (active).
Regarding `NS(=O)(=O)c1ccc(CCNC(=O)c2ccc(NC3=NC4CS(=O)(=O)CC4S3)cc2)cc1` (configuration not stated), the Potency result was “inactive”.
Consider `CC(OC(=O)c1ccc2c(=O)n3c(nc2c1)CCC3)C(N)=O` (configuration not stated), for which the Potency result is “inactive”.
For `COc1cccc(C(=O)NNC(=O)C2CC(C)=C(C)CC2C(=O)O)c1` (configuration not stated), the Potency result is “inactive”.
Consider `CC(=O)c1ccc(NC(=O)C(C)Sc2nnc(C3CCCCC3)o2)cc1` (configuration not stated), for which the Potency result was “inactive”.
`O=C(O)Cc1ccc2oc(-c3ccccn3)nc2c1`: the Potency is 12.6 µM (active).
As for `O=C(/C=C/c1cn(CC(O)CN2CCCCC2)c2ccccc12)c1cccs1` (configuration not stated), the Potency result was “inactive”.
Turning to `Oc1ccc(C2C[C@H]3CC[C@@H]2C3)cc1O` (some centres not stated), the Potency was 22.5 µM (active).
As to `O=C(Cc1c[nH]c2ccccc12)NCc1ccc(Cl)cc1`, the Potency entry was “inactive”.
The result for `O=C1C(Cl)=C(Nc2ccccc2)C(=O)c2ccccc21` reads 3.18 µM (active); that for `Cc1cccc(C(=O)Nc2nnc(SCC(=O)NC3CC3)s2)c1`, 4.49 µM (active).
For `Cc1ccccc1C(=O)NN1CCOCC1`, the Potency entry was “inactive”.
In the case of `CCN1CCN(Cc2nnc(-c3ccc(C)cc3)o2)CC1` it was “inactive”; in that of `CC(C)(C)C1CCC(C(=O)OCC(=O)c2ccc[nH]2)CC1` (configuration not stated), 2.52 µM (active).
On to `Cc1nc(SCC(=O)Nc2cc(C)on2)c2c3c(sc2n1)CCCC3`, for which the Potency entry was “inactive”.
With `Cc1ccc(NC(=O)c2cc(S(=O)(=O)N3CCCCC3)ccc2N2CCOCC2)cc1F`, the Potency was 0.04 µM (active).

The values are drawn from PubChem BioAssay AID2320 (National Center for Advancing Translational Sciences (NCATS), 2010).
